Data from PubChem BioAssay (NCI).
The panel holds about 79,000 compounds, 15% with a hit somewhere; the sample as a whole holds those more often. Active and inactive are the calls of the source. Rule as the data show it: active = growth inhibition above about 70%; inactive = the rest.

Experiment: NCI Yeast Anticancer Drug Screen. Data for the bub3 strain (AID 167)
Details: S. cerevisiae bub3 mutant strain, at 50.0 µM, stronger effect = higher value
Outline: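 Inhibition values come from growth of compound-treated mutant yeast normalised to vehicle-treated controls.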

Row | Compound | growth inhibition
1 | O=C(/C=C/C(=O)c1ccccc1)c1ccccc1 | 36% (inactive)
2 | CCCCCCCO | -14.7% (inactive)
3 | CCCOC(=O)C(O)c1ccccc1 (stereo not given) | -13.2% (inactive)
4 | O=C(O)/C=C/c1ccc2c(c1)CCC2 | 50.6% (inactive)
5 | Nc1nc(OCc2ccccc2)c2[nH]cnc2n1 | -30.9% (inactive)
6 | COc1cccc(COC(=O)Nc2ccccc2)c1OC | 42.5% (inactive)
7 | Cc1ccc(C(=O)c2ccccc2)c(C)c1 | -2.5% (inactive)
8 | CCCCC(O)c1ccccc1 (stereo not given) | -12.9% (inactive)
9 | O=S(=O)(O)c1cc(O)c2c(N=Cc3ccccc3O)c(S(=O)(=O)O)ccc2c1 | 17% (inactive)
10 | OCCN1CCOCC1 | 7% (inactive)
11 | Cc1cc(N)ccc1-c1ccc(N)cc1C | -23.1% (inactive)
12 | NCCC(=O)c1ccc(Cl)cc1 | -9.6% (inactive)
13 | Cc1cc(C)c(N)c(S(=O)(=O)O)c1 | 11.2% (inactive)
14 | c1ccc(Cc2ccccc2)cc1 | -1.1% (inactive)
15 | COC(=O)c1cccnc1 | -23.8% (inactive)
16 | COc1cc(C(=O)NC(=S)Nc2ccc3ccccc3c2)cc(OC)c1OC | -3.4% (inactive)
17 | COC(=O)c1cccc(Br)c1 | 0.15% (inactive)
18 | CCOC(=O)CSc1c([N+](=O)[O-])ncn1C | 8.75% (inactive)

Row | Compound | growth inhibition
19 | O=C(NCCNC(=O)c1ccc(Cl)cc1Cl)c1ccc(Cl)cc1Cl | -1.25% (inactive)
20 | COC(=O)CCCCC1=CCC2C(=O)C=C(O)C2C1 (stereo not given) | -6.6% (inactive)
21 | O=C1Cc2ccccc2C(=O)O1 | -5.15% (inactive)
22 | O=c1cc(-c2ccccc2)[nH]c(=S)[nH]1 | 9.1% (inactive)
23 | O=C(O)c1cc([N+](=O)[O-])ccc1Cl | 21.9% (inactive)
24 | CCN1C(=O)/C(=C/C=C/N(C)c2ccccc2)SC1=S | 20.9% (inactive)
25 | CN(C)c1nc2c([nH]1)c(=O)n(C)c(=O)n2C | -10.1% (inactive)
26 | COc1ncnc2c1cnn2C | -3.85% (inactive)
27 | CC1(O)CCCCC1O (stereo not given) | -13.8% (inactive)
28 | CCc1ccc(/C(C#N)=C/C=C/c2ccccc2)cc1 | 38% (inactive)
29 | C=CCOC(=O)C(=O)OCC=C | 5.35% (inactive)
30 | CCCCCCCCCCCCCCCCC1CC(=O)OC1=O (stereo not given) | -11.3% (inactive)
31 | CC(=O)OCC(=O)[C@@]1(O)CC[C@H]2[C@@H]3CC[C@@H]4C[C@H](O)CC[C@]4(C)[C@H]3C(=O)C[C@@]21C | -2.85% (inactive)
32 | COC1=CC(=O)c2nc(Cl)ccc2C1=O | 11.8% (inactive)
33 | Cc1cc(=O)[nH]c(NN=C2CCCC2)n1 | -33.5% (inactive)
34 | CSc1[nH]c(=O)ncc1F | -2.3% (inactive)
35 | S=c1nn[nH]c2ccccc12 | 7.8% (inactive)

Experiment: NCI Yeast Anticancer Drug Screen. Data for the mlh1 rad18 strain (AID 175)
Details: S. cerevisiae mlh1 rad18 strain growth inhibition; at 50.0 µM; stronger effect = higher value
Outline: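 Steps: expose repair-defective yeast to compound; measure growth; express inhibition against vehicle-treated controls.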

Row | Compound | growth inhibition
36 | CCCCCCCO | -11.9% (inactive)
37 | CCCOC(=O)C(O)c1ccccc1 (stereo not given) | 14.8% (inactive)
38 | O=C(O)/C=C/c1ccc2c(c1)CCC2 | 42.2% (inactive)
39 | Nc1nc(OCc2ccccc2)c2[nH]cnc2n1 | -42.5% (inactive)
40 | COc1cccc(COC(=O)Nc2ccccc2)c1OC | 0.65% (inactive)
41 | Cc1ccc(C(=O)c2ccccc2)c(C)c1 | 28.6% (inactive)
42 | CCCCC(O)c1ccccc1 (stereo not given) | 6.8% (inactive)
43 | CCOc1ccc(I)cc1 | -11.7% (inactive)
44 | O=S(=O)(O)c1cc(O)c2c(N=Cc3ccccc3O)c(S(=O)(=O)O)ccc2c1 | 8.3% (inactive)
45 | OCCN1CCOCC1 | 27.2% (inactive)
46 | NCCC(=O)c1ccc(Cl)cc1 | 19.8% (inactive)
47 | Cc1cc(C)c(N)c(S(=O)(=O)O)c1 | -13.7% (inactive)
48 | c1ccc(Cc2ccccc2)cc1 | 1.15% (inactive)
49 | COC(=O)c1cccnc1 | -1.2% (inactive)
50 | COc1cc(C(=O)NC(=S)Nc2ccc3ccccc3c2)cc(OC)c1OC | 13.1% (inactive)
51 | COC(=O)c1cccc(Br)c1 | 13.4% (inactive)
52 | C=C[Si](OC(C)=O)(OC(C)=O)OC(C)=O | 1.65% (inactive)
53 | CCOC(=O)CSc1c([N+](=O)[O-])ncn1C | -10.4% (inactive)

Row | Compound | growth inhibition
54 | O=C(NCCNC(=O)c1ccc(Cl)cc1Cl)c1ccc(Cl)cc1Cl | -20.2% (inactive)
55 | COC(=O)CCCCC1=CCC2C(=O)C=C(O)C2C1 (stereo not given) | -18.8% (inactive)
56 | O=C1Cc2ccccc2C(=O)O1 | 15.6% (inactive)
57 | O=C(O)c1cc([N+](=O)[O-])ccc1Cl | 34.4% (inactive)
58 | CCN1C(=O)/C(=C/C=C/N(C)c2ccccc2)SC1=S | 7.85% (inactive)
59 | CN(C)c1nc2c([nH]1)c(=O)n(C)c(=O)n2C | 5.45% (inactive)
60 | COc1ncnc2c1cnn2C | 2.9% (inactive)
61 | CC1(O)CCCCC1O (stereo not given) | -15.3% (inactive)
62 | CCc1ccc(/C(C#N)=C/C=C/c2ccccc2)cc1 | 14.7% (inactive)
63 | C=CCOC(=O)C(=O)OCC=C | 14.8% (inactive)
64 | CCCCCCCCCCCCCCCCC1CC(=O)OC1=O (stereo not given) | 4.55% (inactive)
65 | CC(=O)OCC(=O)[C@@]1(O)CC[C@H]2[C@@H]3CC[C@@H]4C[C@H](O)CC[C@]4(C)[C@H]3C(=O)C[C@@]21C | 20.6% (inactive)
66 | COC1=CC(=O)c2nc(Cl)ccc2C1=O | 24.6% (inactive)
67 | Cc1cc(=O)[nH]c(NN=C2CCCC2)n1 | -27.1% (inactive)
68 | CSc1[nH]c(=O)ncc1F | -7.45% (inactive)
69 | CCC(C)(C)C1CCC(O)CC1 (stereo not given) | 1.5% (inactive)
70 | S=c1nn[nH]c2ccccc12 | 8.25% (inactive)
